Inconclusive results are not listed. Calls of active or inactive are those of the source. Unless noted, calls come from the whole dose curve.
Experiments:
[1] = Nuclear factor erythroid 2-related factor 2/antioxidant responsive element (Nrf2/ARE) small molecule agonists: qHTS cell viability counter screen in human keratinocytes (AID 1919968; active = well fitted curve in the direction sought with a large enough effect in the repeat runs; an effect the other way counts as inactive or inconclusive; note: nearly all actives have a fitted effect of over 55% in size; note: potency is the fitted concentration of half-maximal effect)
Summary of the method: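 Stably transfected HaCaT (KeratinoSens), 1,500/well. Test agents in DMSO were applied for 23 h, 37 C/5% CO2. CellTiter-Fluor was incubated 1 h before the fluorescence read.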

[2] = Nuclear factor erythroid 2-related factor 2/antioxidant responsive element (Nrf2/ARE) small molecule agonists: luciferase reporter gene qHTS assay in human keratinocytes (AID 1919969); note: nearly all actives have a fitted effect of over 35% in size
[3] = target: Gonadotropin-releasing hormone receptor (Homo sapiens) (UniProt P30968); test: Human gonadotropin-releasing hormone receptor (GnRHR) small molecule agonists, calcium flux assay in GnRHR-HEK293 cells (AID 1920063); note: nearly all actives have a fitted effect of over 35% in size; note: potency is the fitted concentration of half-maximal effect
Sequence of Gonadotropin-releasing hormone receptor (Homo sapiens) (P30968 whole entry, looked up): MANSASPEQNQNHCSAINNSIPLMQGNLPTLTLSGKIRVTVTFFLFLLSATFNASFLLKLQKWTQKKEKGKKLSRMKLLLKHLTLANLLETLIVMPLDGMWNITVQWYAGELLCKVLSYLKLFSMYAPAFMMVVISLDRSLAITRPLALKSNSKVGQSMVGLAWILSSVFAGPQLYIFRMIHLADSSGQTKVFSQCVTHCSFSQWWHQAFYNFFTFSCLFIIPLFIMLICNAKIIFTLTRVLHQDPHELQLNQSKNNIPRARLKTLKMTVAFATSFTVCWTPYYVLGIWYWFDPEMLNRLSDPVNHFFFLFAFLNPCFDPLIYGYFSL
Summary of the method: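 Stable human GnRHR HEK293 line. 18 h plating, then calcium dye for 1 h at 37 C. Agonist-mode compound addition from DMSO stocks; fluorescence monitored 3 min.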

[4] = target: KiSS-1 receptor (Homo sapiens) (UniProt Q969F8); test: Human kisspeptin (KISS1R) small molecule agonists, calcium flux assay in KISS1R-HEK293 cells (AID 1920064; active = well fitted curve in the direction sought with a large enough effect in the repeat runs; an effect the other way counts as inactive or inconclusive)
Sequence of KiSS-1 receptor (Homo sapiens) (Q969F8 whole entry, looked up): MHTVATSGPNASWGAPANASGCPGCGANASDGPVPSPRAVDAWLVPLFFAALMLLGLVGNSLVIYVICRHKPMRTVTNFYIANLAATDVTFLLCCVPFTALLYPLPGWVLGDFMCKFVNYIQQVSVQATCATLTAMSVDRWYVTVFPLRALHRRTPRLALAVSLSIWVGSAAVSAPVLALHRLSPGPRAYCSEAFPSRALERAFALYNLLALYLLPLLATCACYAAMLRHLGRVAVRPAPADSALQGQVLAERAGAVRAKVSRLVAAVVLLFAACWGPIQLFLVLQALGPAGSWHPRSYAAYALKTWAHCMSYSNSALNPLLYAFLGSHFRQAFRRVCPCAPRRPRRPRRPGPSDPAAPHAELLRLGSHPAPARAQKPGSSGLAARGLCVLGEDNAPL
Summary of the method: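 After overnight (18 h) culture at 37 C/5% CO2, human KISS1R-HEK293 cells received calcium dye for 1 h, then test compound; emission at 540 nm (excitation 480 nm) was tracked for 3 min.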

[5] = G protein-coupled receptor (GPCR) small molecule agonists, calcium flux assay: HEK293 wild type cell line counter screen (AID 1920065)
Summary of the method: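 Following 18 h incubation at 37 C/5% CO2, plates got calcium dye for 1 h; compounds, ATP or DMSO were then pinned in and fluorescence followed kinetically (480/540 nm).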

[6] = target: 5-hydroxytryptamine receptor 2A (Homo sapiens) (UniProt P28223); test: 5-hydroxytryptamine receptor 2A (HTR2A) small molecule antagonists, cell-based qHTS assay (AID 1963586); note: nearly all actives have a fitted effect of over 45% in size
Sequence of 5-hydroxytryptamine receptor 2A (Homo sapiens) (P28223 whole entry, looked up): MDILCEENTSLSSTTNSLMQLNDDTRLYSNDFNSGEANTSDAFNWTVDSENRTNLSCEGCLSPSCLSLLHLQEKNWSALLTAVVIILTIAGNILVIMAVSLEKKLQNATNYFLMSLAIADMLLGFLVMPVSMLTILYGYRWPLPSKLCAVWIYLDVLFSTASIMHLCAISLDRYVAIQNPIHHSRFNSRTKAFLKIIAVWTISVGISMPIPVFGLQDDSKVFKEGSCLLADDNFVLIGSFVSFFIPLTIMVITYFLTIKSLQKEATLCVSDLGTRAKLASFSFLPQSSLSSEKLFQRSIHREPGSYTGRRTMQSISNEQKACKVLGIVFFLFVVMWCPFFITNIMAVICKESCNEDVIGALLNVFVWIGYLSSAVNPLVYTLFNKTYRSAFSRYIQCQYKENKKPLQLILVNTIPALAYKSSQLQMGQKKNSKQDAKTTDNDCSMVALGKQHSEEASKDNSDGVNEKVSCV
Summary of the method: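 CHO cells stably expressing human HTR2A were plated for 18 h at 37 C, then loaded with calcium dye for 1 h. Compounds were preincubated 5 min at room temperature before DOI (4 nM solution) was added. Kinetic fluorescence was read for 3 min.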

[7] = target: 5-hydroxytryptamine receptor 2A (Homo sapiens) (UniProt P28223); test: 5-hydroxytryptamine receptor 2A (HTR2A) small molecule agonists, cell-based qHTS assay (AID 1963587); note: nearly all actives have a fitted effect of over 30% in size
Summary of the method: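 CHO cells stably expressing human HTR2A, plated 18 h, loaded with calcium dye 1 h at 37 C. Agonist mode: compounds added and intracellular calcium fluorescence recorded kinetically for 2 min at 1 sec intervals.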

[8] = target: Muscarinic acetylcholine receptor M1 (Homo sapiens) (UniProt P11229); test: Cholinergic receptor muscarinic 1 (CHRM1) small molecule antagonists, cell-based qHTS assay (AID 1963588); note: nearly all actives have a fitted effect of over 40% in size
Sequence of Muscarinic acetylcholine receptor M1 (Homo sapiens) (P11229 whole entry, looked up): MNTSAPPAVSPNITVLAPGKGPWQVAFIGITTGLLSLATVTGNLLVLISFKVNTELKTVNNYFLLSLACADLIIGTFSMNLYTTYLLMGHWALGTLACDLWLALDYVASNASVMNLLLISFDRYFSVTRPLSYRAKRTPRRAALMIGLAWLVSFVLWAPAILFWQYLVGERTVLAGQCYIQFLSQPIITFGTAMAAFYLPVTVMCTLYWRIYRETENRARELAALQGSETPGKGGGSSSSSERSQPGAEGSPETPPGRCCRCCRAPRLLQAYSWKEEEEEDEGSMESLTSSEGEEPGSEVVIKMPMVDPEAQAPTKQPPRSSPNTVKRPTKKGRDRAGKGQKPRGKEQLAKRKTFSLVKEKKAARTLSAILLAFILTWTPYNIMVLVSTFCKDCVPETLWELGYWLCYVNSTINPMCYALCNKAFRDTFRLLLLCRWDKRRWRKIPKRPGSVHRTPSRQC
Summary of the method: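 Compounds were tested at 15 concentrations in three independent runs. Dye-loaded CHRM1-CHO cells were exposed 5 min at room temperature before stimulation by acetylcholine added at 50nM. Intracellular calcium was read kinetically on FDSS for 3 min.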

[9] = target: Muscarinic acetylcholine receptor M1 (Homo sapiens) (UniProt P11229); test: Cholinergic receptor muscarinic 1 (CHRM1) small molecule agonists, cell-based qHTS assay (AID 1963589); note: nearly all actives have a fitted effect of over 35% in size
Summary of the method: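 Kinetic fluorescence (1 s intervals) of calcium-sensitive dye in human M1 CHO cells after compound addition; cells pre-incubated 18 h at 37 C/5% CO2 and dye-loaded 1 h.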

[10] = cAMP Responsive Elements (CRE) small molecule agonists, cell-based qHTS assay (AID 1963590)
Summary of the method: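 Test agents in DMSO were incubated 3 h at 37 C/5% CO2 with CRE-bla HEK 293T cells seeded 18 h earlier; LiveBLAzer B/G FRET substrate was added and read after 2 h at room temperature.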

[11] = target: Beta-2 adrenergic receptor (Homo sapiens) (UniProt P07550); test: Adrenergic beta2 receptor (ADRB2) small molecule antagonists, cell-based qHTS assay (AID 1963592); note: nearly all actives have a fitted effect of over 50% in size; note: potency is the fitted concentration of half-maximal effect; for activity change, negative = inhibition: series mostly up to about 92 µM
Sequence of Beta-2 adrenergic receptor (Homo sapiens) (P07550 whole entry, looked up): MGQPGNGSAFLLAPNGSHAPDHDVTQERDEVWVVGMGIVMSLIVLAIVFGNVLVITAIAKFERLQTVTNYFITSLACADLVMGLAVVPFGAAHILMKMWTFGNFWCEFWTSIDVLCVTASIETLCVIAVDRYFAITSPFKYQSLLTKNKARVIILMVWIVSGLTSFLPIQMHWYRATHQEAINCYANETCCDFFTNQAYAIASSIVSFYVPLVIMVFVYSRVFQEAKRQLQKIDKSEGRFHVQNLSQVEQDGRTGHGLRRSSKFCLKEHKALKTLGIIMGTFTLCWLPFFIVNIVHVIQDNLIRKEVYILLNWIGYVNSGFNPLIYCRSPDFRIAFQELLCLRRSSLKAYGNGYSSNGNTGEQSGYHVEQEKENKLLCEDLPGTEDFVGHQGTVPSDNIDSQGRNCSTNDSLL
Summary of the method: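 Assay format: CHO-ADRB2 cells, 18-20hr seeding at 37C/5% CO2, then compound plus 1nM isoproterenol agonist mix for 0.5hr RT. Homogeneous time-resolved fluorescence cAMP detection after 1hr, expressed as 665/615 nm ratio.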

[12] = target: D(2) dopamine receptor (Homo sapiens) (UniProt P14416); test: Dopamine D2 receptor (DRD2) small molecule agonists, cell-based qHTS assay (AID 1963594); note: nearly all actives have a fitted effect of over 35% in size
Sequence of D(2) dopamine receptor (Homo sapiens) (P14416 whole entry, looked up): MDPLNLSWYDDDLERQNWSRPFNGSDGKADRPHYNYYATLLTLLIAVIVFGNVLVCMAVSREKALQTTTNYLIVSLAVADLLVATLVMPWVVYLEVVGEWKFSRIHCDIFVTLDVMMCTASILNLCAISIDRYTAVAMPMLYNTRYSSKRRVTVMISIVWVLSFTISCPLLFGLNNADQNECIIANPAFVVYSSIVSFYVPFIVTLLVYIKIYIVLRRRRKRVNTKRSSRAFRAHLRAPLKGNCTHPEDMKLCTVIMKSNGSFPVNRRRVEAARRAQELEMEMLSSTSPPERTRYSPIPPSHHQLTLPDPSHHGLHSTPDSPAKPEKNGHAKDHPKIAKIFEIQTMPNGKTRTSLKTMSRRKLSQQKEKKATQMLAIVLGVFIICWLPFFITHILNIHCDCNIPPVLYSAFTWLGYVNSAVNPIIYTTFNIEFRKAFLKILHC
Summary of the method: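 HEK293 cells stably expressing human DRD2, pre-treated with PDE inhibitor Ro20-1724 (0.1 mM final) and compound 10 min at room temperature, then stimulated with NKH477 (200nM […]) for 30 min. cAMP read by HTRF (665/620 nm).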

[13] = target: D(2) dopamine receptor (Homo sapiens) (UniProt P14416); test: Dopamine D2 receptor (DRD2) small molecule antagonists, cell-based qHTS assay (AID 1963595; active = well fitted inhibition curve with a large enough effect in the signal ratio in the repeat runs, with a control signal flat; the % refers to the signal ratio; note: potency is the fitted concentration of half-maximal effect)
Summary of the method: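 In this cell-based antagonist screen, compounds act for 10 min at room temperature before a 30 min challenge with 12 nM quinpirole and 200 nM NKH477. cAMP is quantified by HTRF competition in DRD2-HEK293 cells containing 0.1 mM Ro20-1724.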

[14] = p53 small molecule agonists, cell-based qHTS assay with rat liver microsomes (AID 1963578)
Summary of the method: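 Metabolic activation by rat liver microsomes and NADPH, each 0.5 mg/mL final, added right after compounds to p53RE-bla reporter cells (4,000/well, plated 5 h earlier). 16 h at 37 C, then LiveBLAzer substrate for 2 h at room temperature in the dark; fluorescence read-out.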

[15] = p53 small molecule agonists, cell-based qHTS assay with human liver microsomes: qHTS cell viability counter screen (AID 1963579); note: nearly all actives have a fitted effect of over 45% in size
Summary of the method: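 Metabolic activation used human liver microsomes and NADPH, both 0.5 mg/mL final, over 16 hours at 37 C on p53RE-bla cells (4,000/well). Cytotoxicity measured by CellTiter-Glo luminescence, 30 min at room temperature.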

[16] = p53 small molecule agonists, cell-based qHTS assay with rat liver microsomes: qHTS cell viability counter screen (AID 1963580); note: nearly all actives have a fitted effect of over 45% in size
Summary of the method: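 After the beta-lactamase ratio was read, CellTiter-Glo was added to the same wells and luminescence measured at 30 min; cells had been treated 16 h at 37 C with compounds, rat liver microsomes and NADPH (0.5 mg/mL final each).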

[17] = p53 small molecule agonists, cell-based qHTS assay: qHTS cell viability counter screen (AID 1963581); note: nearly all actives have a fitted effect of over 45% in size
Summary of the method: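 qHTS counter screen: 16 h compound exposure at 37 C of p53RE-bla HCT-116 cells (4,000 per well, seeded 5 h prior), cell viability by ATP luminescence.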

[18] = p53 small molecule agonists, cell-based qHTS assay (AID 1963582; active = well fitted activation curve with a large enough effect in the signal ratio in the repeat runs, not every such curve was filed as active; the % refers to the signal ratio)
Summary of the method: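 Measured: fluorescence from cleaved LiveBLAzer substrate. System: p53RE-bla cells, 16 h compound treatment at 37 C, 2 h substrate step at room temperature.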

[19] = target: Beta-2 adrenergic receptor (Homo sapiens) (UniProt P07550); test: Adrenergic beta2 receptor (ADRB2) small molecule agonists, cell-based qHTS assay (AID 1963593);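 note: CHO cells stably overexpressing human ADRB2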
Summary of the method: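 CHO cells stably over-expressing ADRB2 were plated overnight at 37C, then dosed with compounds plus a stimulation mix containing 100uM IBMX and 25uM Ro-20-1724 for 0.5hr at room temperature. cAMP was measured by HTRF competition, 1hr.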

[20] = cAMP Responsive Elements (CRE) small molecule antagonists, cell-based qHTS assay (AID 1963591; active = well fitted inhibition curve with a large enough effect in the signal ratio in the repeat runs, not every such curve was filed as active; the % refers to the signal ratio)
Summary of the method: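 Reporter line CRE-bla HEK 293T in dialyzed-FBS DMEM; cells preincubated 18 h, treated 3 h with compound plus NKH477 (0.25 uM final); LiveBLAzer FRET, 2 h RT.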
% is set by controls: 0 for no effect and ±100 for the full control effect.

CCC1(c2cnc[nH]2)Cc2ccccc2C1
inactive: Potency [1] | Potency [2] | Potency [3] | Potency [4] | Potency [5] | Potency [6] | Potency [7] | Potency [8] | Potency [9] | Potency [10] | Potency [11] | Potency [12] | Potency [13]

c1ccccc1
inactive: Potency [1] | Potency [2] | Potency [3] | Potency [4] | Potency [5] | Potency [6] | Potency [7] | Potency [8] | Potency [9] | Potency [10] | Potency [11] | Potency [12] | Potency [13]

CC(C)N1C(=O)c2ccccc2C1=O
inactive: Potency [1] | Potency [2] | Potency [3] | Potency [4] | Potency [14] | Potency [15] | Potency [16] | Potency [17] | Potency [18] | Potency [6] | Potency [7] | Potency [10] | Potency [11] | Potency [19] | Potency [12] | Potency [13]

OCCCS
inactive: Potency [1] | Potency [2] | Potency [3] | Potency [4] | Potency [14] | Potency [15] | Potency [16] | Potency [17] | Potency [18] | Potency [6] | Potency [7] | Potency [8] | Potency [9] | Potency [10] | Potency [20] | Potency [11] | Potency [19] | Potency [12]

NCCCN(CCO)CCO
inactive: Potency [1] | Potency [2] | Potency [3] | Potency [4] | Potency [15] | Potency [16] | Potency [17] | Potency [6] | Potency [7] | Potency [8] | Potency [9] | Potency [10] | Potency [20] | Potency [19] | Potency [12] | Potency [13]
active: Potency [11] 217 nM

CC(=O)Nc1ccc(OC(=O)c2ccccc2OC(C)=O)cc1
inactive: Potency [1] | Potency [2] | Potency [3] | Potency [4] | Potency [15] | Potency [16] | Potency [17] | Potency [6] | Potency [7] | Potency [8] | Potency [9] | Potency [10] | Potency [11] | Potency [19] | Potency [12] | Potency [13]

CC1=CC(=O)/C(=C(/C)O)C(=O)O1
inactive: Potency [1] | Potency [2] | Potency [3] | Potency [4] | Potency [14] | Potency [15] | Potency [16] | Potency [18] | Potency [7] | Potency [8] | Potency [10] | Potency [20] | Potency [12]

C=CCCCCCCCCCCCCCC
inactive: activity change, negative = cytotoxicity [1] 5.7% [at 19 µM] | activity, positive = activation [2] -0.484% [at 19 µM] | activity change [3] 0.565% [at 11.8 µM, active compounds read high] | activation [4] -0.0025% [at 15.8 µM] | activity change, negative = cytotoxicity [15] 3.4% [at 13.5 µM] | activity change, negative = cytotoxicity [16] -3.36% [at 13.5 µM] | activity, negative = inhibition [6] 4.99% [at 12.7 µM] | activation [7] 4.53% [at 15.9 µM] | activity, negative = inhibition [8] -25.1% [at 12.6 µM] | activation [10] -0.128% [at 19 µM] | activity change, negative = inhibition [20] -3.11% [at 18.9 µM] | activity change, negative = inhibition [11] 8.54% [at 19 µM] | activity change, negative = inhibition [13] -4.22% [at 18.9 µM]

C=C(C)[C@@H]1CC=C(C)C(=O)C1
inactive: Potency [1] | Potency [2] | Potency [3] | Potency [4] | Potency [15] | Potency [16] | Potency [17] | Potency [6] | Potency [7] | Potency [8] | Potency [9] | Potency [10] | Potency [20] | Potency [11] | Potency [12] | Potency [13]

CC(C)(CO)C(O)C(=O)NCCCO (configuration not stated)
inactive: Potency [1] | Potency [2] | Potency [3] | Potency [4] | Potency [15] | Potency [16] | Potency [10] | Potency [20] | Potency [11] | Potency [12] | Potency [13]

c1cc(CCCc2ccncc2)ccn1
inactive: Potency [1] | Potency [2] | Potency [3] | Potency [5] | Potency [15] | Potency [16] | Potency [17] | Potency [6] | Potency [7] | Potency [8] | Potency [9] | Potency [10] | Potency [11] | Potency [19] | Potency [12]

CCCCCCCCCCCCN1CCCCCC1=O
active: Potency [1] 61100 nM
inactive: Potency [2] | Potency [3] | Potency [5] | Potency [14] | Potency [15] | Potency [16] | Potency [18] | Potency [6] | Potency [7] | Potency [9] | Potency [10] | Potency [20] | Potency [11] | Potency [19] | Potency [12] | Potency [13]

CC(C)CO
inactive: Potency [1] | Potency [2] | Potency [3] | Potency [4] | Potency [15] | Potency [16] | Potency [20] | Potency [11] | Potency [12] | Potency [13]

COc1cc(S(=O)(=O)Nc2ccccc2)c(OC)cc1N
inactive: Potency [1] | Potency [2] | Potency [3] | Potency [5] | Potency [15] | Potency [16] | Potency [17] | Potency [6] | Potency [7] | Potency [8] | Potency [9] | Potency [10] | Potency [20] | Potency [11] | Potency [12] | Potency [13]

CNCC(O)c1ccc(O)c(O)c1 (configuration not stated)
inactive: Potency [1] | Potency [2] | Potency [5] | Potency [16] | Potency [17] | Potency [18]
active: Potency [3] 42.5 nM | Potency [13] 5310 nM
